Experimental data reported in the supplement of paper PMC10849652.
Targets with a hit are over-represented here; the source holds about 7,900 in all. About 0.6% of all pairs of compound and target were hits. Unmarked numbers belong to inactive results.

Experiments:
Experiment in all cases: log2 fold change, soluble protein after heating vs DMSO (PISA); higher = thermal stabilisation; K562 cells, 10 uM, 30 min; active = over 0.2 and 3.5 SD of the protein, either way, in both replicates (recomputed)
[1] = compound: C#Cc1cccc(Nc2ncnc3cc(OCCOC)c(OCCOC)cc23)c1 [erlotinib]
In short: (§1)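 Thermal stability values are relative to control samples and come from duplicates. They are expressed as log2 fold changes. For measurement, K562 cells (2×10^6 cells/mL) received 10 μM compound for 30 min, and aliquots were heated for 3 min over 48°C-58°C, pooled, and extracted at 4°C in PBS with 0.5% NP-40. Soluble protein, the supernatant after 21,000xg for 90 min, was quantified by TMTpro 16plex LC-MS/MS with equalised channel sums.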

[2] = compound: C/C(=N\NC(=O)C1=CC(=CC=C1)S(=O)(=O)N2CCOCC2)/C3=C(C=CC(=C3)Cl)O
In short: as §1

[3] = compound: C1=CC(=C(C=C1Cl)C2=NC3=NC=CN=C3C(=N2)NC4=CC=NC=C4)F
In short: as §1

[4] = compound: C1=CC(=CC=C1C2=NC3=C(N2)C=C(C=C3)C(=O)N)OC4=CC=C(C=C4)Cl
In short: as §1

[5] = compound: C1=CC2=C(C=CC(=C2)/C=C\3/C(=O)NC(=NCC4=CC=CS4)S3)N=C1
In short: as §1

[6] = compound: C1=CC2=NC=CN=C2C=C1/C=C/3\C(=O)NC(=O)S3
In short: as §1

[7] = compound: C1=CC=C(C=C1)C2=NC(=C(N2)C3=CC=NC=C3)C4=CC(=C(C=C4)Cl)O
In short: as §1

[8] = compound: C1=CC=C2C(=C1)C3=NNC4=CC=CC(=C43)C2=O
In short: as §1

[9] = compound: C1CCN(C1)C(=O)NC2=CC=CC(=C2)NC3=NC=C(C(=N3)NCCC4=CN=CN4)Br
In short: as §1

[10] = compound: C1CN(CCC1(CC2=CC=C(C=C2)Cl)N)C3=NC=NC4=C3C=CN4
In short: as §1

[11] = compound: C1COCCN1CCN2C3=CC=CC=C3N=C2NC(=O)C4=CC(=CC=C4)[N+](=O)[O-] [IRAK-1-4 Inhibitor I]
In short: as §1

[12] = compound: C=CC(=O)N1CCC[C@@H](n2nc(-c3ccc(Oc4ccccc4)cc3)c3c(N)ncnc32)C1 [ibrutinib]
In short: as §1

[13] = compound: CC(=O)c1cnc2ccc(-c3cc(Cl)c(O)c(Cl)c3)nc2c1N[C@H]1CC[C@H](CN(C)C)CC1
In short: as §1

[14] = compound: CC(C)(C)Cn1c(N)nc2ccc(-c3[nH]c(C(C)(C)C)nc3-c3ccc(F)cc3)nc21 [ralimetinib]
In short: as §1

[15] = compound: CC(C)(O)CC(=O)NCCn1ccc2ncnc(Nc3ccc(Oc4cccc(C(F)(F)F)c4)c(Cl)c3)c21
In short: as §1

[16] = compound: CC(C)C1=C2N=C(C=C(N2N=C1)NCC3=CC=CC=C3)NCCCCCCN
In short: as §1

[17] = compound: CC(C)C[C@@H](C=O)NC(=O)[C@H](CC(C)C)NC(=O)[C@H](CC(C)C)NC(=O)OCc1ccccc1
In short: as §1

[18] = compound: CC(C)N(C[C@H]1O[C@@H](n2cnc3c(N)ncnc32)[C@H](O)[C@@H]1O)[C@H]1C[C@@H](CCc2nc3cc(C(C)(C)C)ccc3[nH]2)C1 [pinometostat]
In short: as §1

[19] = compound: CC1=C(C(CC(=O)N1)C2=CC=C(C=C2)C(F)(F)F)C(=O)NC3=C(C=C4C(=C3)C=NN4)F
In short: as §1

[20] = compound: CC1=C(C2=C(C=C1)C(=O)C3=CC=CC=C3N2CCCN)C
In short: as §1

UniProt P63010, sequence (P63010 whole entry, looked up): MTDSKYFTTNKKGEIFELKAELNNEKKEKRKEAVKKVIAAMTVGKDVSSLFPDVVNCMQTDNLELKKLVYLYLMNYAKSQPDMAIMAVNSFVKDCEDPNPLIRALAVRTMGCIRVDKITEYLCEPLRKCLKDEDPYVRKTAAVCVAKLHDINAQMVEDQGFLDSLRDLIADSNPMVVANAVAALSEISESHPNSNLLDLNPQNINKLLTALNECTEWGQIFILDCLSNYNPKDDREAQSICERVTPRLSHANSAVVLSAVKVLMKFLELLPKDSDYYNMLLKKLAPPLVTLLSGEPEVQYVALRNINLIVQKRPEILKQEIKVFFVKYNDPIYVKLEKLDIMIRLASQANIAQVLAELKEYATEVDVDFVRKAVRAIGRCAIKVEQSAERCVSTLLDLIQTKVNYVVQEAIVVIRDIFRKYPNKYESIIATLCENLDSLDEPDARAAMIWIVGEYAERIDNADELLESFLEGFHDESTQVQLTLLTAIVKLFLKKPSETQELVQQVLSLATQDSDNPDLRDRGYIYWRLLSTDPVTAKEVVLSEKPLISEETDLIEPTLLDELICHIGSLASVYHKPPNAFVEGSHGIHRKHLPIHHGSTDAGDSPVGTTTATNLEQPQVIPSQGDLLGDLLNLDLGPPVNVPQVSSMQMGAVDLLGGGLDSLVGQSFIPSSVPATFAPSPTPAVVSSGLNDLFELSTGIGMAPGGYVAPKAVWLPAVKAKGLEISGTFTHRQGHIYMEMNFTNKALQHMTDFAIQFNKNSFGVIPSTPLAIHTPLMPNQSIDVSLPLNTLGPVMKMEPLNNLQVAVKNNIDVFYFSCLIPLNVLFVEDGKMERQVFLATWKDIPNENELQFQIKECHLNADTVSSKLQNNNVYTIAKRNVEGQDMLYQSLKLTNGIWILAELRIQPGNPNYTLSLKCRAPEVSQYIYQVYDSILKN
UniProt P49189, sequence (P49189 whole entry, looked up): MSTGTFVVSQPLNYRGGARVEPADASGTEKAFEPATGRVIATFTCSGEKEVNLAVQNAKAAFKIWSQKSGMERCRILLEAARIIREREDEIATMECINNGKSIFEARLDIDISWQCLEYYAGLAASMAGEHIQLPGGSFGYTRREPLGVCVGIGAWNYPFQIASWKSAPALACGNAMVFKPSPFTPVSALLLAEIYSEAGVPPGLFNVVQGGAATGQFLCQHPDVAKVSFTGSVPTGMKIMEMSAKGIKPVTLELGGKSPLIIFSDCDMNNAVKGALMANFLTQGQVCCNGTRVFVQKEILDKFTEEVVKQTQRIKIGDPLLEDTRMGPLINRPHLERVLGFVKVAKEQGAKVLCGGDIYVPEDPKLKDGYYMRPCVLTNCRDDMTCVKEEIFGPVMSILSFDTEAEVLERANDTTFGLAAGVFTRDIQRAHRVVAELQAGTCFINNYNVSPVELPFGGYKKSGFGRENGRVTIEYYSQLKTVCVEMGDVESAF
UniProt Q86UU0, sequence (Q86UU0 whole entry, looked up): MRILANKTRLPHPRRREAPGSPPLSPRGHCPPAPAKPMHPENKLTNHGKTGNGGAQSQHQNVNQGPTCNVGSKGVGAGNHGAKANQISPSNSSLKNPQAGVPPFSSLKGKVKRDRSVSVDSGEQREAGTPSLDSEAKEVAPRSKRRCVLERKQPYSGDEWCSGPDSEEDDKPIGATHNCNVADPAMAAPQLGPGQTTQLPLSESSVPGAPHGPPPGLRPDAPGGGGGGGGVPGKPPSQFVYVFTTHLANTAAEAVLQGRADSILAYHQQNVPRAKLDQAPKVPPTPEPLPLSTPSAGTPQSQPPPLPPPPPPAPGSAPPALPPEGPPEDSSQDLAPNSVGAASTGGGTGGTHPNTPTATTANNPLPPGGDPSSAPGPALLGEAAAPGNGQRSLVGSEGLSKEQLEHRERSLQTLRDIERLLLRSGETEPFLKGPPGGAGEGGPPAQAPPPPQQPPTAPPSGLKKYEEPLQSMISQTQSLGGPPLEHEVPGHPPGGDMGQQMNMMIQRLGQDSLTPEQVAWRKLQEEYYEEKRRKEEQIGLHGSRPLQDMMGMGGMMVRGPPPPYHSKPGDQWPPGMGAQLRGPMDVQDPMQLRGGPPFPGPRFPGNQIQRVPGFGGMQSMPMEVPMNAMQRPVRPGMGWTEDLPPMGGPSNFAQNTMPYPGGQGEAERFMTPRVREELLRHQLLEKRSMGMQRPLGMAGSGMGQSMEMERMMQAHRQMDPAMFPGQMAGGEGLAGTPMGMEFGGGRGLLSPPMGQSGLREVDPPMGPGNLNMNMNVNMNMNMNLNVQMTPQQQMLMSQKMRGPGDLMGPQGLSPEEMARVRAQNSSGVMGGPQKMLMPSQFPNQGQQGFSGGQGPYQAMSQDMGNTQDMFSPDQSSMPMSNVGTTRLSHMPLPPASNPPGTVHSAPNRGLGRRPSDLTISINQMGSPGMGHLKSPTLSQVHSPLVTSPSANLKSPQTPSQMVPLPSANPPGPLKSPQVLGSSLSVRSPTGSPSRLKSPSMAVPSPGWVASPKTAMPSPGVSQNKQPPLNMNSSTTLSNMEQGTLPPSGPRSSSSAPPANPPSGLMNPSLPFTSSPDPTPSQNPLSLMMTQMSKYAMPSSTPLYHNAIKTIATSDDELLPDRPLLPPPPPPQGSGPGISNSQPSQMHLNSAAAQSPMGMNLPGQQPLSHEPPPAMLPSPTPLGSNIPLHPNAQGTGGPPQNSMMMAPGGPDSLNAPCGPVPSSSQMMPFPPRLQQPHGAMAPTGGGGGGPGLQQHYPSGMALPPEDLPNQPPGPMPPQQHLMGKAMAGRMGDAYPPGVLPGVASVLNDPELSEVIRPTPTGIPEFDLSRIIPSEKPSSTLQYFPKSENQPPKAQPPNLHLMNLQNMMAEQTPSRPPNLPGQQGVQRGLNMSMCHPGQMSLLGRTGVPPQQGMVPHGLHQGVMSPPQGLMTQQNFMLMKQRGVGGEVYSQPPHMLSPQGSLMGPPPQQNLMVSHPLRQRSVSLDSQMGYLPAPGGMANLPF
UniProt P15056, sequence (P15056 whole entry, looked up): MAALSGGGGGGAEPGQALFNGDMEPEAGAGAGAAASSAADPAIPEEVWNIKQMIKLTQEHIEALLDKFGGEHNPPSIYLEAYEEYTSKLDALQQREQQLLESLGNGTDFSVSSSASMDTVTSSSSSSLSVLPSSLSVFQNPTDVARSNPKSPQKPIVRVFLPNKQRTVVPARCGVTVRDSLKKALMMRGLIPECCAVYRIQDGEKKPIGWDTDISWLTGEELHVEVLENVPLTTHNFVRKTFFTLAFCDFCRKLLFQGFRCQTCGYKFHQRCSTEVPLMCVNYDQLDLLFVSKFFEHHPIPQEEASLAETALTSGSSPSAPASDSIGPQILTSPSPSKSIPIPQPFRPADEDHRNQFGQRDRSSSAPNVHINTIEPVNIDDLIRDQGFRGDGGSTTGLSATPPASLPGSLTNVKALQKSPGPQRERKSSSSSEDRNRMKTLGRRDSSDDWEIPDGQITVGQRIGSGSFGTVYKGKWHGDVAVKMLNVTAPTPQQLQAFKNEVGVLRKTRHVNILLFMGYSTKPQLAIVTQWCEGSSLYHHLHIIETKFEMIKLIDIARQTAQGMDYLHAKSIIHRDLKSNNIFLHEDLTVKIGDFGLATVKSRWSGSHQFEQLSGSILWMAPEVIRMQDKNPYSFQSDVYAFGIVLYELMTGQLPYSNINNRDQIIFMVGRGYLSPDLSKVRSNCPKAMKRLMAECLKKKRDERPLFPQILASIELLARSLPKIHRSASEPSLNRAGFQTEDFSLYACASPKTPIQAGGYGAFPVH
UniProt O75882, sequence (O75882 whole entry, looked up): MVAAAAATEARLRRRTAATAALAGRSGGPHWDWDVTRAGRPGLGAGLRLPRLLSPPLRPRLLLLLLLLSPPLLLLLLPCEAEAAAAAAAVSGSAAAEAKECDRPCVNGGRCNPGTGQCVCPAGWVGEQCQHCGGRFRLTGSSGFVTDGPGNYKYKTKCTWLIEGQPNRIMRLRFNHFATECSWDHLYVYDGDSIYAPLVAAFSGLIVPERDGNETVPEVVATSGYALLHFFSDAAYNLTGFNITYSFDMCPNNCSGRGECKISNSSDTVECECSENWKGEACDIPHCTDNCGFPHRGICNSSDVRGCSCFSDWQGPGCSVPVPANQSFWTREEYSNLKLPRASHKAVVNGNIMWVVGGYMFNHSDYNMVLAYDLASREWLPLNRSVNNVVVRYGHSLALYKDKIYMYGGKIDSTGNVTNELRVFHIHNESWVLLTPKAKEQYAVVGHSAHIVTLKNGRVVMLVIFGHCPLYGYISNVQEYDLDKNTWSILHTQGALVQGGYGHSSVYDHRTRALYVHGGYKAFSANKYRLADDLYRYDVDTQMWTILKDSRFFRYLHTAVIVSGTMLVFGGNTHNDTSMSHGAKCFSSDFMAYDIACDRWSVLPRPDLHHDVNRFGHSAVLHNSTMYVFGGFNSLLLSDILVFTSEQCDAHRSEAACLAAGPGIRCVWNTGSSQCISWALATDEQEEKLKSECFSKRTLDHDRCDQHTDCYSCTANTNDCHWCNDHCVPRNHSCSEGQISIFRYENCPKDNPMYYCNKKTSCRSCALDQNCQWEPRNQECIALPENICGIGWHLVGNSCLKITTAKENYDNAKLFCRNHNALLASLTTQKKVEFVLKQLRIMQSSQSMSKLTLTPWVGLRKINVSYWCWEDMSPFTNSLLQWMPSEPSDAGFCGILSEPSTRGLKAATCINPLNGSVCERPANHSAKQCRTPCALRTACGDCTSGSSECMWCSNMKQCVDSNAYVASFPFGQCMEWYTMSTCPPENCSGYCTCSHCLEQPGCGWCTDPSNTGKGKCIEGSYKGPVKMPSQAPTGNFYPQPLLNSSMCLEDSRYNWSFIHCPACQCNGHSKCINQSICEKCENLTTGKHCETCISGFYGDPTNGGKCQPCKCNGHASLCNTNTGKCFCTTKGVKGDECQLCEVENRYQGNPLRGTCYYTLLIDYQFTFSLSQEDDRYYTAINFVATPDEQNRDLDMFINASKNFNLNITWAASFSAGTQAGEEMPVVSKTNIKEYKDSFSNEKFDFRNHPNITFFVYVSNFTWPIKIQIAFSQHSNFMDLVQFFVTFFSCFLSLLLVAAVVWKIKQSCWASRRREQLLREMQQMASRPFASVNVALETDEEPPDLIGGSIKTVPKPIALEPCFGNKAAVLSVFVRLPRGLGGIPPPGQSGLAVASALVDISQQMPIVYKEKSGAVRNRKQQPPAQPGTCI

Target | log2 fold change [1] | log2 fold change [2] | log2 fold change [3] | log2 fold change [4] | log2 fold change [5] | log2 fold change [6] | log2 fold change [7] | log2 fold change [8] | log2 fold change [9] | log2 fold change [10] | log2 fold change [11] | log2 fold change [12] | log2 fold change [13] | log2 fold change [14] | log2 fold change [15] | log2 fold change [16] | log2 fold change [17] | log2 fold change [18] | log2 fold change [19] | log2 fold change [20]
BCL9L (UniProt Q86UU0) | 0.01 | -0.256 | -0.008 | 0.049 | 0.036 | -0.048 | -0.128 | 0.07 | -0.052 | 0.091 | -0.045 | 0 | 0.04 | -0.024 | -0.009 | 0.015 | 0.092 | 0.013 | 0.006 | 0.101
ATP9B (UniProt O43861) | 0.406 (active) | 0.099 | 0.01 | -0.132 | -0.029 | -0.045 | 0.033 | -0.038 | 0.027 | -0.064 | 0.061 | -0.068 | -0.034 | -0.077 | -0.054 | -0.071 | -0.024 | -0.064 | -0.004 | 0.003
ACSF3 (UniProt Q4G176) | 0.07 | -0.066 | 0.057 | -0.155 | -0.104 | 0.04 | 0.028 | 0.022 | -0.001 | -0.038 | 0.05 | -0.088 | -0.129 | -0.004 | -0.063 | -0.138 | 0.077 | 0.011 | -0.061 | 0.023
BUB1B isoform 3 (UniProt O60566) | 0.019 | 0.054 | -0.049 | -0.031 | 0.157 | 0.052 | 0.037 | -0.038 | -0.031 | -0.095 | -0.092 | -0.039 | -0.023 | 0.106 | -0.089 | -0.098 | 0.09 | 0.11 | -0.011 | 0.017
ARFIP1 (UniProt P53367) | 0.217 | -0.121 | 0.087 | 0.094 | 0.115 | 0.62 | -0.126 | -0.013 | 0 | 0.044 | -0.034 | -0.117 | -0.075 | -0.104 | -0.031 | -0.011 | -0.029 | 0.006 | 0.014 | 0.164
APPL1 (UniProt Q9UKG1) | -0.049 | 0.162 | 0.055 | 0.012 | 0.055 | 0.016 | 0.038 | -0.029 | 0.014 | 0.003 | 0.016 | -0.067 | -0.074 | -0.024 | 0.037 | 0.006 | 0.069 | 0.059 | -0.15 | -0.011
ACAD9 (UniProt Q9H845) | -0.002 | 0.025 | 0.054 | 0.015 | 0.035 | 0.032 | 0.026 | -0.002 | -0.002 | 0.029 | 0.01 | 0.005 | -0.041 | -0.034 | 0.007 | 0.002 | -0.036 | -0.028 | -0.012 | 0.028
ACIN1 (UniProt Q9UKV3) | 0.116 | -0.1 | -0.033 | 0.006 | 0.051 | 0.007 | 0 | -0.012 | -0.041 | -0.038 | -0.052 | 0.004 | -0.155 | 0.063 | 0.043 | -0.022 | -0.026 | -0.006 | -0.017 | -0.369 (active)
BOP1 (UniProt Q14137) | -0.003 | 0.038 | -0.144 | 0 | -0.053 | 0.041 | -0.153 | -0.014 | 0.043 | 0.036 | -0.039 | 0.01 | -0.083 | 0.041 | 0.119 | -0.068 | 0.031 | 0.021 | 0.01 | -0.078
AP2B1 isoform 2 (UniProt P63010) | -0.021 | 0.017 | -0.01 | 0.003 | 0.004 | -0.009 | -0.004 | -0.158 | -0.225 (active) | -0.003 | -0.002 | 0.025 | -0.034 | 0 | 0.008 | 0.029 | 0.005 | 0.011 | 0.027 | 0.035
ATF1 (UniProt P18846) | -0.058 | 0.244 | 0.129 | -0.054 | -0.221 | 0.023 | – | 0.039 | -0.117 | -0.024 | – | -0.02 | -0.02 | – | -0.07 | 0.081 | – | – | -0.04 | -0.127
ANP32E (UniProt Q9BTT0) | 0.211 | 0.038 | 0.114 | -0.062 | 0.027 | -0.025 | 0 | -0.014 | -0.026 | -0.084 | 0.016 | 0.019 | -0.128 | -0.035 | -0.067 | -0.181 | -0.036 | 0.028 | 0.082 | -0.214
BRAF (UniProt P15056) | 0.031 | 0.057 | 0.034 | 0.007 | 0.08 | -0.012 | – | -0.054 | -0.088 | 0.024 | -0.025 | 0.002 | – | 0.019 | – | -0.044 | -0.031 | 0.047 | 0.003 | 0.056
APOB (UniProt P04114) | 0.062 | 0.008 | 0.042 | -0.024 | -0.018 | 0.05 | 0.046 | -0.011 | 0.018 | -0.174 | 0.042 | -0.012 | 0.045 | -0.239 | -0.295 | -0.438 | 0.403 | -0.171 | 0.066 | 0.021
ALDH9A1 (UniProt P49189) | 0.131 | 0.021 | 0.035 | -0.077 | -0.023 | 0.013 | -0.103 | 0.043 | 0.035 | 0.045 | – | -0.008 | -0.024 | -0.077 | 0 | -0.27 | 0.185 | – | -0.056 | -0.035
ACP1 (UniProt P24666) | 0.149 | 0.06 | 0.035 | -0.066 | 0.224 | -0.059 | – | 0.109 | -0.001 | -0.015 | -0.027 | -0.073 | -0.083 | – | -0.238 | -0.071 | – | 0.107 | -0.055 | -0.087
ATRN (UniProt O75882) | 0.006 | 0.037 | -0.113 | -0.148 | 0.098 | 0.04 | – | -0.166 | -0.052 | 0.018 | -0.084 | 0.083 | 0.012 | – | -0.02 | 0.033 | – | 0.079 | -0.08 | 0.044
